# Results from PubChem BioAssay (NCI).
# Compounds without any hit were thinned out: in the full panel of roughly 83,000, 20% have a hit.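 Testing used 96-well plates and a 48-hour single-concentration exposure. Example: -40 means 40% of the starting cells died.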 Active and inactive are the calls of the source. The calls were made as follows: active = growth percent below 10; inactive = the rest.
# System: SF-295 CNS
# Experiment: NCI-60 one-dose screen, 48 h (100 = growth as untreated, 0 = no growth, -100 = all killed)
# Conditions: 10 µM unless noted
row,Compound,growth
1,CC(C)C1=NOC(=O)C1=Cc1cn(-c2ccccc2)nc1-c1ccccc1,98.1% (inactive)
2,CCN(CC)CCCNCc1cc(-c2ccccc2)nc2ccccc12,70.2% (inactive)
3,CCOC(=O)CCC[P+](c1ccccc1)(c1ccccc1)c1ccccc1,105% (inactive)
4,Cc1cccc(C[C@H](NC(=O)Nc2ccc(Cl)cc2F)C(=O)N[C@@H]2C(=O)N3C[C@H](O)C[C@H]3C(=O)N3CCN(C)C[C@H]3C(=O)N[C@@H](C)C(=O)N3C[C@H](C)C[C@H]3C(=O)O[C@H]2C)c1,19.7% (inactive)
5,COc1cc(C)cc2oc3oc(=O)c(C(=O)c4cc5cc(Br)ccc5o4)cc3c(=O)c12,103% (inactive)
6,COc1ccc(CC(C#N)c2ccc(Cl)cc2)cc1 (configuration not stated),78.9% (inactive)
7,Clc1ccc(/C=N/Nc2nc3ccccc3s2)c(Cl)c1,97.5% (inactive)
8,Nc1nc(SCc2cccc([N+](=O)[O-])c2)c2[nH]cnc2n1,93.6% (inactive)
9,COC(=O)[C@]12CCC(C)(C)C[C@H]1C1=CC[C@@H]3[C@@]4(C)C/C(=C/c5cccnc5)C(=O)C(C)(C)[C@@H]4CC[C@@]3(C)[C@]1(C)CC2,-29.8% [100 µM] (active)
10,Cn1cc(-c2nnc(-c3cn(C)c4ncccc34)o2)c2ccccc21,13.1% (inactive)
11,Cc1ccc(C2=C/C(=C/c3ccc(Br)cc3)C(=O)N2CCc2ccc(S(N)(=O)=O)cc2)cc1,101% (inactive)
12,COc1ccc2nc3cc(Cl)ccc3c(Nc3ccc(O)cc3)c2c1,84.9% (inactive)
13,CCCCN(CC)CC(CC)Nc1cc(OC)cc2cccnc12 (configuration not stated),109% (inactive)
14,O=C(Nc1cccc2ccccc12)c1cc2ccccc2cc1O,6.2% (active)
15,C=C(C)[C@@H]1CC[C@]2(COCCC#N)CC[C@]3(C)[C@H](CC[C@@H]4[C@@](C)(CCCNCCC#N)[C@H](C(=C)C)CC[C@]43C)[C@@H]12,65.2% [100 µM] (inactive)
16,Cc1ccc(-c2cn(C/C=C3\C=CN(S(=O)(=O)c4ccccc4)CC3)nn2)cc1,99.3% (inactive)
17,CN(C)c1ccc(-c2ccc(-c3ccc(C(=N)N)cc3)s2)cc1,102% (inactive)
18,CCOC(=O)c1nn(C2CCCCO2)c2ccc(NC(=O)CN3CCOCC3)cc12 (configuration not stated),101% (inactive)
19,Cn1cc(-c2noc(-c3cn(C)c4ncc(Br)cc34)n2)c2cc(Cl)ccc21,63% (inactive)

row,Compound,growth
1,Cc1cc2c(C(C)C)c(O)c(O)c(C=NCc3ccoc3)c2c(O)c1-c1c(C)cc2c(C(C)C)c(O)c(O)c(C=NCc3ccco3)c2c1O,22% (inactive)
2,Cc1cccc(C[C@H](NC(=O)Nc2ccc(C)cc2F)C(=O)N[C@@H]2C(=O)N3C[C@H](O)C[C@H]3C(=O)N3CCN(C)C[C@H]3C(=O)N[C@@H](C)C(=O)N3C[C@H](C)C[C@H]3C(=O)O[C@H]2C)c1,45% (inactive)
3,COc1cc2c(c(Br)c1N)-c1cc(Br)c(N)cc1C2=O,57.2% (inactive)
4,CCN(CC)CCSC(=O)C(O)(c1ccccc1)C1CCCC1 (configuration not stated),113% (inactive)
5,CCN(CC)CCCOc1ccc2c(c1)O/C(=C\c1cccc(OC)c1)C2=O,93.4% (inactive)
6,CCOC(=O)/C(C#N)=C(\C)CCc1ccccc1,114% (inactive)
7,O=C(CCN1CCCCC1)c1ccc(Cl)cc1,94.2% (inactive)
8,C[C@H]1[C@H](C)CC[C@]2(C(=O)O)CC[C@]3(C)C(=CC[C@@H]4[C@@]5(C)C/C(=C/c6ccco6)C(=O)C(C)(C)[C@@H]5CC[C@]43C)[C@H]12,-79.4% [100 µM] (active)
9,Cc1ccc(NC(=O)N[C@@H](Cc2cc(F)cc(F)c2)C(=O)N[C@@H]2C(=O)N3CCC[C@H]3C(=O)N3CCOC[C@H]3C(=O)N[C@@H](C)C(=O)N3C[C@H](C)C[C@H]3C(=O)O[C@H]2C)cc1,12.7% (inactive)
10,CCCCOC(=O)c1c(C)[nH]c(/C=C2\N=C(c3ccc[nH]3)C=C2OC)c1C,-61.9% (active)
11,O=C(O)c1cn(C2CC2)c2cc(N3CCN(Cc4cc(Cl)ccc4O)CC3)c(F)cc2c1=O,34.3% (inactive)
12,C[n+]1cccc(NC(=O)c2ccc3ccc4ccc(C(=O)Nc5ccc[n+](C)c5)nc4c3n2)c1,5.59% (active)
13,O=c1cc(-c2ccccc2)oc2cc(OCc3cn(Cc4ccc(F)cc4)nn3)cc(O)c12,10.4% [100 µM] (inactive)
14,CCc1ccc(NC(=O)N[C@@H](Cc2cc(F)cc(F)c2)C(=O)N[C@@H]2C(=O)N3C[C@H](O)C[C@H]3C(=O)N3CCOC[C@H]3C(=O)N[C@@H](C)C(=O)N3C[C@H](C)C[C@H]3C(=O)O[C@H]2C)cc1,81.9% (inactive)
15,C=C(CC(=O)OC)C(C)=O,106% (inactive)
16,O=C1/C(=C\c2cn(CC(O)CN3CCCCC3)c3ccccc23)c2ccccc2N1c1c(Cl)cccc1Cl (configuration not stated),-82.7% (active)
17,CC/C=C(\C)C(CCC)(CN=O)C(=O)OCC (configuration not stated),112% (inactive)
18,CN(C)C(=S)Sc1ccc([N+](=O)[O-])cc1[N+](=O)[O-],90.3% (inactive)
